Results filed as inconclusive are left out. Where a call stands in place of a potency, no number is given. Calls of active or inactive are those of the source. The call rests on the fitted dose curve; in most records, active means well fitted cell-killing curve with a large enough effect in the repeat runs; inconclusive means weak or mixed curves, or effect the other way; inactive means no such curve, though single readings can be large or run the other way.
Assay: qHTS assay to identify small molecule agonists of the vitamin D receptor (VDR) signaling pathway - cell viability counter screen (AID 743224); further: nearly all actives have a fitted effect of over 50% in size
Details: VDR-bla HEK293T viability, CellTiter-Glo luminescence, 16 h; series mostly up to 62.6 µM
Source text: U.S. Tox21 Program National Center for Advancing Translational Sciences [NCATS] NIH Chemical Genomics Center [NCGC] U.S. Environmental Protection Agency [EPA] National Institutes of Environmental Health Sciences [NIEHS] National Toxicology Program [NTP] U.S. Food and Drug Administration [FDA] Tox21 Assay Overview: The vitamin D receptor (VDR), a member of nuclear hormone receptor superfamily, plays a critical role in calcium homeostasis and bone metabolism. It is also involved in cell differentiation and growth, and thrombogenicity. […] The cytotoxicity of the Tox21 compound library against the VDR-bla cell line was tested in parallel by measuring the cell viability using CellTiter-Glo assay (Promega, Madison, WI) in the same wells.
Tox21 Assay Protocol Summary: VDR-bla cells were dispensed at 2,000 cells/6 uL/well into black wall/clear-bottom 1536-well plates using a Multidrop Combi (Thermo Fisher Scientific, Waltham, MA) dispenser. After the assay plates were incubated at a 37C and 5% CO2 for 4 h, 23 nL of compounds dissolved in DMSO, positive controls or DMSO only was transferred to the assay plate by a Pintool station (Kalypsys, San Diego, CA). The plates were incubated at 37C and 5% CO2 for 16 h. After 1 uL of LiveBLAzerTM B/G FRET substrate was added using a Bioraptr Flying Reagent Dispenser (FRD) workstation (Beckman Coulter, Indianapolis, IN, USA), the plates were incubated at room temperature for 2 h, and fluorescence intensity was measured by an Envision plate reader (PerkinElmer, Shelton, CT). For cell viability readout that measures cytotoxicity, 3 ul/well of CellTiter-Glo reagent was added into the assay plates using a FRD. After 30 min incubation at room temperature, the luminescence intensity in the plates was measured using a ViewLux (PerkinElmer) plate reader.

| SMILES | Potency |
| --- | --- |
| COc1nc(NC(C)C)nc(NC(C)C)n1 | inactive |
| CN(C)C(=O)Nc1cccc(C(F)(F)F)c1 | inactive |
| COS(=O)(=O)OC | inactive |
| C=CCN=C=S | inactive |
| OCCCCO | inactive |
| C[C@H]1C(=O)O[C@@H]2CCN3CC=C(COC(=O)[C@](C)(O)[C@]1(C)O)[C@H]23 | inactive |
| O=C(O)C1C(C(=O)O)C2(Cl)C(Cl)=C(Cl)C1(Cl)C2(Cl)Cl (stereo not given) | inactive |
| Cc1cccc(N)c1C | inactive |
| CC(C)(C)C(=O)CCl | inactive |
| ClCCOCCCl | inactive |
| CNC(=O)O/N=C/C(C)(C)SC | inactive |
| O=S(=O)(O)OOS(=O)(=O)O | inactive |
| CC[N+](=O)[O-] | inactive |
| OC[C@@H](O)[C@H]1O[C@@H]2O[C@H](C(Cl)(Cl)Cl)O[C@@H]2[C@H]1O | inactive |
| ClC(Cl)c1ccccc1 | inactive |
| C=CC#N | inactive |
| N#CN=C(N)N | inactive |
| C[C@]12CC[C@H](O)CC1=CC[C@@H]1[C@@H]2CC[C@]2(C)C(=O)CC[C@@H]12 | inactive |
| O=C(O)CCCc1ccc(N(CCCl)CCCl)cc1 | inactive |
| CCOc1ccc(N)cc1 | inactive |

| SMILES | Potency |
| --- | --- |
| CCCCCCCCCCCCCCCCCC(=O)O | inactive |
| Clc1cnc(Oc2ccc(Oc3ncc(Cl)cc3Cl)cc2)c(Cl)c1 | inactive |
| CN1C(=O)CCS(=O)(=O)C1c1ccc(Cl)cc1 (stereo not given) | inactive |
| OCc1ccco1 | inactive |
| Cc1cc(Cl)ccc1OC(C)C(=O)O (stereo not given) | inactive |
| CC(C)CCCCCCOC(=O)c1ccccc1C(=O)OCCCCCCC(C)C | inactive |
| Cc1cc(O)ccc1Cl | inactive |
| C/C=C/c1ccc2c(c1)OCO2 | inactive |
| Cc1ccc(O)c(C)c1 | inactive |
| O=P1(NCCCl)OCCCN1CCCl (stereo not given) | inactive |
| c1ccc2c(c1)CCCC2 | inactive |
| CC(C)c1cccc(C(C)C)c1O | inactive |
| C=C(C)C(=O)OCC(CC)CCCC (stereo not given) | inactive |
| Oc1c(Br)cc(Br)cc1Br | inactive |
| O=[N+]([O-])c1ccc(Cl)c(Cl)c1 | inactive |
| Nc1cccc(Cl)c1 | inactive |
| C=CC(=O)OCC(CC)CCCC (stereo not given) | inactive |
| Nc1ccc([As](=O)(O)O)cc1 | inactive |
| O=[N+]([O-])c1ccc(Cl)cc1 | inactive |
| Cc1ccc(N=C=O)cc1N=C=O | inactive |
